Experimental data: PubChem BioAssay AID372 (MTDP, 2006)
About 770 (0.77%) of roughly 100,000 compounds were called active. Shown is part of a subset that was picked to be rich in actives. A number with no mark means an inactive call. Cut-off read from the data, not from the text of the source: active = inhibition above about 50%; inactive = the rest.

target: Gag-Pol polyprotein (Human immunodeficiency virus type 1 group M subtype B (isolate HXB2)) (UniProt P04585); assay: RNase H inhibition, HIV 1 Gag Pol polyprotein, FRET biochemical assay, screening (AID 372); conditions: HIV-1 RT RNase H, FRET RNA/DNA substrate fluorescence; at 10 µM; active compounds read high

Compound	inhibition
O=C1NC(=S)N/C1=C/c1ccc(-c2ccc([N+](=O)[O-])cc2Cl)o1	5%
N#C/C(=C/c1ccccc1OS(=O)(=O)c1ccccc1)c1ccc([N+](=O)[O-])cc1	16%
O=[N+]([O-])c1ccccc1C=Nc1cccc2ccccc12	6%
O=C(NC(=S)Nc1cccc(-c2nc3ccccc3s2)c1)c1cccs1	7%
O=C(NC(=S)Nc1cc(Cl)c(Cl)cc1Cl)c1ccc(F)cc1	13%
CCCOc1ccc2ccccc2c1C=C1C(=O)NC(=S)NC1=O	23%
Cc1ccc(N=Cc2c(O)n(Cc3ccccc3)c(=O)[nH]c2=O)cc1	46%
COc1cc(-c2nc(-c3ccccc3)c(-c3cc([N+](=O)[O-])ccc3C)[nH]2)cc(OC)c1OC	33%
S=C(NCCOc1cccc2ccccc12)Nc1cccc2ccccc12	45%
COc1ccc(NC(=O)c2ccc(C)c([N+](=O)[O-])c2)cc1	6%
COc1ccc(C(=O)NC(=S)Nc2nc(-c3cccc([N+](=O)[O-])c3)cs2)cc1Cl	54% (active)
COc1ccc(C2NC(=S)NC(C)=C2C(=O)Nc2ccc(C)c(Cl)c2)cc1 (stereo unspecified)	10%
COc1cc2ccccc2cc1C(=O)Nc1sc2c(c1C(N)=O)CCCC2	59% (active)
COc1cc(/C=C2\SC(=S)N(NC(=O)c3ccc(O)c(OC)c3)C2=O)ccc1O	34%
O=C(Nc1nccs1)c1ccc(N2C(=O)c3cccc([N+](=O)[O-])c3C2=O)cc1	56% (active)
CCOc1ccc(NC(=O)CSc2nc3ccccc3s2)cc1	10%
CCc1ccc(NC(=O)C(=O)NCCc2ccc(F)cc2)cc1	12%
O=C(Nc1ccc(-c2nc3ccccc3[nH]2)cc1)c1ccc(Cl)c(Cl)c1	59% (active)
O=C(COc1ccc(Br)cc1Cl)Nc1ccc2c(c1)OCCO2	50% (active)
C=CCc1cccc(/C=N/c2nc3ccccc3n2CCC)c1O	17%
Clc1ccc(COc2ccc(/C=N/n3cnnc3)cc2)c(Cl)c1	3%
O=C(COc1ccccc1Cl)NNC(=O)c1cc2ccccc2cc1O	6%
Cc1ccc2oc(-c3cccc(NC(=O)c4cccc([N+](=O)[O-])c4)c3)nc2c1	0%
CCc1ccc2oc(-c3ccc(NC(=O)c4sc5ccccc5c4Cl)cc3)nc2c1	50% (active)
Fc1cccc(-c2nnc(SC(c3ccccc3)c3ccccc3)n2-c2ccccc2)c1	13%
CCCC(=O)N(c1ccc(N(C(=O)CCC)S(=O)(=O)c2ccccc2)cc1)S(=O)(=O)c1ccccc1	1%

Compound	inhibition
CCC(C)c1ccc(NC(=O)Cc2ccccc2OC)cc1 (stereo unspecified)	52% (active)
CCCSc1nc2ccccc2c(=O)n1CC1CCCCC1	1%
COc1ccc(C(=O)Nc2sc3c(c2C(N)=O)CCCC3)cc1	17%
COc1ccc(/C=N/NC(=O)c2ccn[nH]2)cc1COc1ccc(Cl)cc1Cl	5%
CCOC(=O)c1ccc(Nc2cc(-c3ccccc3)ncn2)cc1	18%
CC(C)(C)C(=O)CC(=O)c1ccccc1	10%
COc1ccc(CSCC(=O)N/N=C/c2ccccc2O)cc1	14%
N#Cc1c(N)c(C#N)c(-c2ccco2)c2c1CCCC2	4%
Cc1ccc(C(=O)N2N=C(c3ccc(Cl)cc3)CC2(O)C(F)(F)F)o1 (stereo unspecified)	20%
CC(=O)N1CCN(C2=NC(=O)/C(=C/c3ccc(O)cc3)S2)CC1	10%
O=C(Nc1cccc2ccccc12)ON=C1c2ccccc2-c2ccccc21	56% (active)
O=C(Nc1cccnc1)c1cccc(Cl)c1Cl	5%
Cc1ccc2oc(-c3ccc(C)c(NC(=O)COc4ccccc4C)c3)nc2c1	44%
CCOc1cccc(N2C(=O)NC(=O)/C(=C\c3cn(CC(=O)OC)c4ccccc34)C2=O)c1	0%
O=C(COc1ccc(Cl)cc1)Oc1ccc2c(c1)oc(=O)c1ccccc12	54% (active)
Cc1ccc(-c2cc(C(F)(F)F)n3nc(C(N)=O)c(Cl)c3n2)cc1	11%
Cc1ccc2[nH]c(=O)c(C(=O)/C=C\c3ccc(Br)cc3)c(-c3ccccc3)c2c1	28%
Clc1cccc(OCCCCN2CCOCC2)c1Cl	55% (active)
CCOC(=O)c1c(NC(=O)c2cc(-c3ccc(OC)cc3)nc3ccccc23)sc2c1CCCCC2	5%
COc1ccc2oc(=O)c(C(=O)Nc3ccccc3)cc2c1	6%
CC(=O)c1ccc(N2CCN(C(=O)c3cc(F)c(F)cc3Cl)CC2)c(F)c1	7%
Cc1ccc(Oc2ccc3noc4c3c2C(=O)c2ccccc2-4)cc1	8%
N#Cc1c(N2CCCCC2)ncc2cc3ccccc3nc12	0%
Cc1ccc(C)n1-c1ccc(C(=O)O)c(O)c1	99% (active)
NC(=O)Cn1cc(/C=C2/C(=O)NC(=O)N(Cc3ccco3)C2=O)c2ccccc21	0%
O=C1NC(=S)N(c2cccc(Cl)c2Cl)C(=O)/C1=C/c1ccco1	58% (active)

Compound	inhibition
O=C1NC(=S)N(c2ccccc2)C(=O)/C1=C/c1cccn1-c1ccccc1	10%
COCCCNc1ccc2c3c(nc(=O)n2C)-c2ccccc2C(=O)c13	50% (active)
CC(C)C(=O)NS(=O)(=O)c1ccc(N)cc1	5%
COc1ccc(OC)c(/C=C2\C(=O)NC(=S)N(c3ccc(Br)cc3)C2=O)c1	12%
COc1ccccc1NC(=O)Cc1ccc(F)cc1F	0%
CC(=O)c1c(C)nc(-c2ccc(Cl)cc2)nc1NC(=O)c1ccccc1	59% (active)
COc1ccc(C(=O)NC(=S)Nc2cc(-c3nc4ccccc4s3)ccc2C)cc1	1%
CC(=O)Nc1nc2c(s1)C(=O)NCCC2	5%
CCc1ccc(OCC(=O)Nc2ccc3c(c2)C(=O)c2ccccc2C3=O)cc1	27%
Cc1ccc(-c2cc(=O)c3cc(C)ccc3o2)cc1	11%
OCCNc1nc(-c2ccccc2Cl)nc2ccccc12	0%
CCc1ccccc1N/C=C(\C#N)c1nc(-c2ccc(Cl)cc2)cs1	8%
N#CC1=C(SCC(=O)Nc2ccccc2)NC(=O)CC1c1ccco1 (stereo unspecified)	7%
O=C(c1cccs1)N1CCN(c2ccc([N+](=O)[O-])cc2)CC1	4%
Cc1cc(C)cc(-n2c(C)cc(/C=N/NC(=O)c3cccnc3)c2C)c1	13%
O=C(/C=C\c1ccccc1)Nc1ccc2oc(-c3ccccc3)nc2c1	16%
Cc1ccc(S(=O)(=O)/N=C2\C=CC(=O)C(Br)=C2)cc1	20%
CCOc1ccc(-n2nc3cc(C)c(N)cc3n2)cc1	24%
CCOC(=O)CNC(=O)c1cc(C(=O)OC)cc([N+](=O)[O-])c1	52% (active)
O=C(Nc1ccc2oc(-c3ccc(F)cc3)nc2c1)c1cc(Br)ccc1Cl	2%
O=C(N/N=C/c1ccccc1OC(=O)c1sc2ccccc2c1Cl)c1ccc([N+](=O)[O-])cc1	6%
CCOc1ccccc1NC(=O)CCCN1C(=O)/C(=C/c2ccc(C)cc2)SC1=S	27%
COc1ccc(OC)c(C(=O)N/N=C/c2ccccn2)c1	3%
COc1ccc(S(=O)(=O)N2CCN(CCN3C(=O)c4cccc5cccc(c45)C3=O)CC2)cc1	15%
CCOc1ccccc1NC(=O)CSCc1ccc(Cl)cc1Cl	48%
O=C(Nc1ccc(Cl)cc1)c1ccc(Br)o1	8%

Compound	inhibition
CCOC(=O)C1=C(C)N=c2s/c(=C\c3ccc(Br)cc3)c(=O)n2C1c1ccc(OC)c(OC)c1 (stereo unspecified)	0%
Cc1cc(N2Cc3ccccc3C2)ccc1/C=C1\C(=O)NC(=O)N(Cc2ccco2)C1=O	42%
O=C1NC(=O)N(c2ccc3c(c2)OCO3)C(=O)/C1=C/c1ccc(Sc2ccccc2)o1	0%
O=C(Nc1nnc(SCc2ccccc2)s1)c1cccc2ccccc12	3%
COc1ccc(C(=O)NC(=S)Nc2ccc(-c3nc4ccccc4o3)cc2)cc1Br	20%
O=C(O)C1C2CC=CC2c2cc(Oc3ccccc3)cc3c2N1CC1CC=CC31 (stereo unspecified)	40%
O=C(NC(=S)Nc1cc(-c2nc3ccccc3s2)ccc1Cl)c1ccccc1	37%
O=C(CSc1nc2ccccc2s1)Nc1ccc(F)c([N+](=O)[O-])c1	2%
O=C1C(=O)N(c2cccc([N+](=O)[O-])c2)C(c2ccccc2F)/C1=C(/O)c1ccccc1 (stereo unspecified)	8%
O=C1C(Cl)=CC(=NS(=O)(=O)c2ccc(Cl)cc2)c2ccccc21	8%
O=C1C=CC(=NS(=O)(=O)c2ccccc2)C=C1	56% (active)
O=C(NC(=S)Nc1ccc(-c2nc3ccccc3s2)cc1)c1ccc([N+](=O)[O-])cc1	38%
O=[N+]([O-])c1ccc2nc3c([nH]c4ccccc43)c(Cl)c2c1	58% (active)
O=C(CN1C(=O)C2C3CCC(C3)C2C1=O)Nc1ccccc1 (stereo unspecified)	14%
Cc1ccc(Sc2ccc(/C=C(\C#N)C(=O)NCc3ccccc3)o2)cc1	50% (active)
Nc1cccc(-c2nnc(-c3ccccc3)o2)c1	3%
CC(C)c1cc(C(C)C)c(S(=O)(=O)NNC(=O)c2ccncc2)c(C(C)C)c1	1%
Brc1ccc(-c2nnnn2-c2ccccc2)cc1	12%
COc1ccccc1/C=C1/C(=O)N(c2ccc(Cl)c(Cl)c2)N=C1C	3%
COc1ccc(CNC(=O)N2CCOCC2)cc1	20%
COc1ccc(N2CCSC2c2ccco2)cc1 (stereo unspecified)	0%
O=C(NCCSc1ccccn1)c1ccc([N+](=O)[O-])cc1	0%
COc1cc(C=O)ccc1OCCCCOc1cccc(Oc2ccccc2)c1	44%
